# BAZ2B inh: blocks human BAZ2B. AlphaScreen BAZ2B-H3K14Ac peptide displacement. Potency, µM (doses to about 114 µM), actives largely listed as inhibitors. actives 4.4% (n = 360,000). Q9UIF8; further: nearly all actives have a fitted effect of over 60% in size
# Target sequence (Q9UIF8 whole entry, looked up): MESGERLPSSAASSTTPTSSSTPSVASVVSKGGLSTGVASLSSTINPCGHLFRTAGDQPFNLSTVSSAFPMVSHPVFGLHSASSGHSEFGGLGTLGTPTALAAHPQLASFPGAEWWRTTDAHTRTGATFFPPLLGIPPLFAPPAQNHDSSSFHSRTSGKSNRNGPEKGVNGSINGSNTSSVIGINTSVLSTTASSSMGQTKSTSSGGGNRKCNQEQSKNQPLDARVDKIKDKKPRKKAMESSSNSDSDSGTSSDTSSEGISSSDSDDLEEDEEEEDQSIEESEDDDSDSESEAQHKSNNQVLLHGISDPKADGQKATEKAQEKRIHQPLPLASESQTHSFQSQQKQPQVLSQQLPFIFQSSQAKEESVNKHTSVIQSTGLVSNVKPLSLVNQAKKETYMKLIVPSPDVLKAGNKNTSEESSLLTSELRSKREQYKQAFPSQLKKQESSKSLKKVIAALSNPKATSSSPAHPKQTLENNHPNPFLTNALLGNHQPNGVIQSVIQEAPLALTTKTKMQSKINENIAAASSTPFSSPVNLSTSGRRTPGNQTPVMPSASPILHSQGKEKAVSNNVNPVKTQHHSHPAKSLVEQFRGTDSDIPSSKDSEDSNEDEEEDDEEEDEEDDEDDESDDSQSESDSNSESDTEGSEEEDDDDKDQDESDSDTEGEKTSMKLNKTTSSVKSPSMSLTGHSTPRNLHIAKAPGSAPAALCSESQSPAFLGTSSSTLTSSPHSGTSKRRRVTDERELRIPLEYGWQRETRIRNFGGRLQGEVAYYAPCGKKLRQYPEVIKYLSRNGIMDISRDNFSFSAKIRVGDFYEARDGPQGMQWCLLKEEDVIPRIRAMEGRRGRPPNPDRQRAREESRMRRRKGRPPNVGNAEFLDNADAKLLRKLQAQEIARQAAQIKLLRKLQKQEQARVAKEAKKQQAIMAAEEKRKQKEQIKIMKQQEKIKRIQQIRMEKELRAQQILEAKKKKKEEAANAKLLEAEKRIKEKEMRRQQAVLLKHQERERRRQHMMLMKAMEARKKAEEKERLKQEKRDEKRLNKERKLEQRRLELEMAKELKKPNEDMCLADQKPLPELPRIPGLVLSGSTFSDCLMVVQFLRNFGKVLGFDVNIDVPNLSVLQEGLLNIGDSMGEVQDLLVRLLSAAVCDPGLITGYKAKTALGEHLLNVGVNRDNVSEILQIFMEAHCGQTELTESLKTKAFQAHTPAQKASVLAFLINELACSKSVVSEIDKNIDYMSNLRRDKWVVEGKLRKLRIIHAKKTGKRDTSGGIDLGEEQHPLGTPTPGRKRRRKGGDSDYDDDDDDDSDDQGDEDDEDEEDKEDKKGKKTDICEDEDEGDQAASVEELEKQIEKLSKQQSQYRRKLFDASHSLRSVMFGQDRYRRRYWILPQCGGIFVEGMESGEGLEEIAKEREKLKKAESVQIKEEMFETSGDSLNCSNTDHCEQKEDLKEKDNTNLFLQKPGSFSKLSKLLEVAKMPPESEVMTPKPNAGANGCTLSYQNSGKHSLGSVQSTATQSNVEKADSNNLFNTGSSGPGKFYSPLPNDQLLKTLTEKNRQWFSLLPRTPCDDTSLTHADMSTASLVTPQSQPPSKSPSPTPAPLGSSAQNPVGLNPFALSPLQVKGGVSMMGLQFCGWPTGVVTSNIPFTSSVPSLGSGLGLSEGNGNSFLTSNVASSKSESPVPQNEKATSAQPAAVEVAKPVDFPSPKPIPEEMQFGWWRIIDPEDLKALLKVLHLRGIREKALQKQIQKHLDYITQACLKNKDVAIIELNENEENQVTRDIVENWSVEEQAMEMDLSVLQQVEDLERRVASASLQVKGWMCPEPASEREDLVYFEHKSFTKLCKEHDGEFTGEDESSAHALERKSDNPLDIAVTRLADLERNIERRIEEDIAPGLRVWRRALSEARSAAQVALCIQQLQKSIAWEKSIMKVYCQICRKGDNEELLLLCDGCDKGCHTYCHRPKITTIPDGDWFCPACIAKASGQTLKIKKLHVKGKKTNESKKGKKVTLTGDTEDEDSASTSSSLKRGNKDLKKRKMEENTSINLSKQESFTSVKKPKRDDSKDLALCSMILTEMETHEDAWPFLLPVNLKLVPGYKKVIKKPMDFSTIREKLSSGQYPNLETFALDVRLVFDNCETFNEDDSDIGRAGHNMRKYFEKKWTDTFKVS
#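 Multi-concentration screen (max 110 uM) measuring displacement of acetylated histone H3 peptide from BAZ2B by AlphaScreen, using 50 nM protein, 50 nM peptide and 10 ug/mL streptavidin donor plus Ni-chelate acceptor beads.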
# JMJD2A Tudor inh: inhibitors of human JMJD2A Tudor domain; AID 504339; AlphaScreen JMJD2A-Tudor / H3K4me3 peptide binding; actives 4.4% (n = 390,000); O75164; Potency, µM (highest dose often 114 µM), usual class: inhibitors; further: nearly all actives have a fitted effect of over 50% in size
# HP1b binding inh: blocks HP1-beta chromodomain binding to methylated histone tails. P83916. AlphaScreen HP1-beta / biotin-H3K9me3 peptide binding. Potency, µM (series often up to 114 µM), hits mostly inhibitors. actives 0.56% (n = 390,000); further: nearly all actives have a fitted effect of over 70% in size
#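 HP1-beta protein (50 nM final) preincubated 30 min at room temperature with biotinylated H3(1-18)K9me3 peptide (50 nM) in PBS pH 7.4, 0.01% Tween-20, then compound added for 30 min. AlphaScreen streptavidin donor/nickel chelate acceptor beads (10 ug/mL final), 30 min dark, luminescence read.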
# PLK1 PBD block: inhibitors of human PLK1 polo-box domain binding | Plk1 PBD binding of FITC phosphopeptide, fluorescence polarization | actives 2.8% (n = 360,000) | P53350 | AID 720504 | Potency, µM, usual class: inhibitors; further: series mostly up to about 57 µM; nearly all actives have a fitted effect of over 65% in size
# G9a inh: inhibitors of human histone lysine methyltransferase G9a; Q96KQ7; G9a H3K9 monomethylation, AlphaScreen, 2 h; actives 8.8% (n = 350,000); Potency, µM (top dose mostly 102 µM), usual class: inhibitors; further: nearly all actives have a fitted effect of over 75% in size
#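 Methyltransferase reactions run at room temperature for 2 h (20 nM enzyme, 500 nM biotin-H3K9 peptide, 20 uM SAM) after a 15 min compound preincubation; product detected by AlphaScreen beads and anti-H3K9me1 antibody.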
# Sfp inh: Sfp phosphopantetheinyl transferase inhibition; Q9F4F7; Biochemical Sfp PPTase activity, qHTS; Potency, µM, hits mostly inhibitors; actives 3.5% (n = 310,000);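 further: the enzyme is Sfp with the accession as filed and its product quenches rhodamine fluorescence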
#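 After 15 min at room temperature with compound, 15 nM Sfp received 5 uM rhodamine-CoA plus 12.5 uM BHQ-2-ybbR (50 mM Hepes pH 7.6, 10 mM MgCl2). Rate came from the fluorescence difference over 30 min, ex 525/em 598 nm.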
# A number is an active result; i = inactive; ? = inconclusive; nt = not tested or not shown; ! = not confirmed by another sample; [ ] = remark or other dose. An excerpt weighted towards active compounds, which were near 12% of everything screened. The call rests on the fitted dose curve; in most records, active means well fitted curve in the direction sought with a large enough effect; inconclusive means small, poorly fitted or top-dose-only effect, or another doubt; inactive means no such curve, though single readings can be large; an effect the other way counts as inactive or inconclusive.
SMILES,BAZ2B inh,JMJD2A Tudor inh,HP1b binding inh,PLK1 PBD block,G9a inh,Sfp inh
CCCSC1=C(C#N)C(c2cc(OC)ccc2OC)CC(=O)N1 (stereo not given),i,i,i,i,i,i
Cc1ccc(S(=O)(=O)NNC(=O)C23CCC(CC2)C3)cc1,nt,nt,nt,i,nt,nt
CCn1c(=O)c2sccc2n2c(CCCC(=O)Nc3ccc(C)cc3)nnc12,i,i,i,nt,i,nt
CC(=O)c1cc(C(=O)c2ccccc2)sc1Nc1ccccc1,i,i,i,i,i,79µM
CC(C)c1ccc(CNC(=O)C(=O)NCCCn2ccnc2)cc1,50µM,i,i,i,i,i
C[C@@H]1CCC[C@]2(C)CCCC[C@@]12O,nt,nt,nt,nt,nt,i
Cn1c(Cn2nnc3ccccc32)nnc1SCC(=O)c1ccc(F)cc1,i,45µM,i,i,35µM,?
NC(=NCCCCCCN=C(N)/N=C(\N)Nc1ccc(Cl)cc1)/N=C(\N)Nc1ccc(Cl)cc1,i,i,i,i,14.1µM!,28.2µM!
COc1ccc(CN(C)CC(O)COc2ccc(-c3ccccc3)cc2)cc1OC (stereo not given),79µM,35µM,50µM,i,40µM,i
CN(C)CCNC(=O)CN1N=C(c2ccccc2)CCC1=O,i,i,i,nt,i,nt
Cc1ccc(NC(=S)NNS(=O)(=O)c2ccc3ccccc3c2)cc1Cl,i,?,?,19µM,i,i
CCc1ccccc1NC(=S)NCC1CCN(c2ccc(OC)cc2)C1 (stereo not given),22.4µM,35.5µM,12.6µM,?,?,i
CC1CCc2noc(NC(=O)c3ccccc3[N+](=O)[O-])c2C1 (stereo not given),?,?,i,nt,16µM,nt
CC(C)CCN1CN(S(=O)(=O)c2cccs2)c2nc3ccccc3nc21,i,i,i,i,15.8µM,i
O=C1N(Cc2cccc(Cl)c2)C[C@@H]2C[C@@H](c3cccc4ncccc34)N3CCC[C@@]123,i,i,i,i,i,i
O=C(CC(=O)c1ccccc1)c1ccccc1,nt,i,i,i,i[2.33 µM],i
Cc1cc(NCc2ccncc2)ccc1Br,50.1µM,17.8µM,?,i,nt,79.4µM
N#Cc1ccc(C(=O)Nc2ccc3ccccc3c2)cc1,i,i,i,i,44.7µM,i
CCOc1ccccc1NC(=S)Nn1cnnc1,?,50.1µM,?,2.38µM,1.78µM,7.08µM
CCN(CC)c1ccc(C2C(C(N)=O)=C(C)Nc3nc(SCc4ccccc4Cl)nn32)cc1 (stereo not given),i,i,i,nt,i,nt
O=S(=O)(c1ccccc1)N1CCC2(CCCN(Cc3ccncc3)C2)CC1,nt,nt,nt,nt,i[12.7 µM],i
CCCn1c(-c2ccc(F)cc2)nc2c(N3CCN(CCn4ccnc4)CC3)nc(C)nc21,nt,nt,nt,nt,nt,i
Cc1cccc(N2CCN(Cc3nnc(-c4cccc(Br)c4)o3)CC2)c1C,i,i,i,nt,i,nt
CN(CC1CCCN(CCc2cccc(C(F)(F)F)c2)C1)C(=O)c1cc2ccccc2o1 (stereo not given),?,i,i,i,nt,i
N#Cc1c(N)[nH]c(=S)c(C#N)c1-c1ccccc1,nt,?,i,?,1.12µM,39.8µM
SMILES,BAZ2B inh,JMJD2A Tudor inh,HP1b binding inh,PLK1 PBD block,G9a inh,Sfp inh
CCCN(CCC)C(=O)CSc1ncccc1C(=O)O,i,89µM,i,i,?,?
COc1cccc(NC(=O)CN2CCc3ccccc3C2)c1,i,i,i,i,i,i
O=C(NCCc1ccc(Cl)cc1Cl)C1=CC=CN2CCS(=O)(=O)N=C12,i,i,i,i,i[12.7 µM],nt
Cc1cccc([C@@H]2C[C@H]3CN(Cc4cccc(Cl)c4)C(=O)[C@]34CCCN24)n1,i,i,i,i,40µM,i
Cc1ccc(S(=O)(=O)c2nc(-c3ccccc3F)oc2N2CC(C)OC(C)C2)cc1 (stereo not given),?,i,i,i,40µM,?
COc1cccc(-c2nc(-c3ccc4c(c3)NC(=O)CO4)cs2)c1,i,i,i,13µM,i,?
C[C@H](CO)N1C[C@H](C)[C@@H](CN(C)S(=O)(=O)c2ccccc2)Oc2ccc(NS(=O)(=O)c3cccs3)cc2C1=O,nt,i,i,i,nt,nt
Cc1ccc(NC(=S)Nc2ccc(C(C)C)cc2)cc1S(=O)(=O)N1CCCCCC1,i,i,i,?,45µM,56µM
CSc1nnc(-c2sc(-c3ccccc3)nc2C)n1C,i,i,i,i,i,i
COc1ccccc1CNc1cc(-c2ccccc2C)ncn1,nt,nt,nt,nt,i[0.501 µM],i
CCc1ccc2nc(N(CCN(C)C)C(=O)c3ccc4ccccc4c3)sc2c1,?,?,i,i,79µM,?
O=C(COC(=O)c1c2c(nc3ccccc13)/C(=C\c1ccco1)CC2)NC1CCCC1,nt,?,?,9.5µM,nt,nt
O=C(Cc1csc2ccccc12)NCC1CC1,nt,nt,nt,i,nt,nt
NS(=O)(=O)c1ccc(CCNCC(=O)NCc2ccccc2Cl)cc1,50µM,28µM,i,i,i,i
Cc1nc2scc(-c3ccccc3)c2c(=O)n1N,i,i,i,i,i,i
O=C1/C(=C\c2ccco2)NC(=S)N1c1ccccc1,i,56.2µM,?,?,nt,i
CCOc1cc(/C=C\[N+](=O)[O-])ccc1OCC(=O)Nc1ccccc1C,i,i,i,?,?,2µM
COC(=O)C1CCN(C(=O)COC(=O)CNS(=O)(=O)c2ccc(SC)c([N+](=O)[O-])c2)CC1,i,i,i,i,i[0.501 µM],nt
CCN(CC)CCOC(c1ccccc1)c1ccc(C)cc1 (stereo not given),i,i,i,i,i,i
CCc1n[nH]c(=S)n1/N=C/C(C)=C\c1ccccc1,56µM,25µM,i,i,i[0.501 µM],?
Cc1ccc([N+](=O)[O-])cc1S(=O)(=O)N1CCNCC1,i,i[11.4 µM],i,15µM,i,i
CN(CC(=O)Nc1ccc(Cl)c(C(F)(F)F)c1)C(=O)COC(=O)C1CC2CCCC(C1)C2=O (stereo not given),nt,i,i,i,nt,nt
O=C1C2C3C=CC(C3)C2C(=O)N1CCCCCCN1C(=O)C2C3C=CC(C3)C2C1=O (stereo not given),?,i,i,i,i,i
CCC(=Cc1ccccc1OC)c1ccncc1,nt,i,i,i,nt,nt
Cc1ccc(Cn2ncc3c(N4CCN(Cc5ccc(Cl)cc5)CC4)ncnc32)cc1,i,i,i,i,35µM,i
Cc1ccccc1C1CC(=O)Oc2cc(O)ccc21 (stereo not given),nt,i,i,16.8µM,i,i
COc1cccc(C(Nc2ccccc2)c2ccc3ccc(C)nc3c2O)c1 (stereo not given),nt,nt,nt,i,nt,nt
Cc1c(NC(=O)c2cc3ccccc3o2)cccc1-c1nc2ccccc2o1,i,i,i,nt,i,nt
O=C1C2C(C(=O)N1Cc1ccco1)C1C=CC2C12CC2 (stereo not given),i,i,i,i,i[12.7 µM],i

# Bioassay records: PubChem BioAssay, National Center for Advancing Translational Sciences (NCATS)
